High-throughput results from PubChem.
Glioma ERSR ind: inducers of ER stress response in human glioma cells; U87-MG GRP78 promoter luciferase reporter, 16 h; Potency, µM, for the others: at the top dose activation, most hits filed as activators; actives 0.02% (n = 420,000); active = well fitted activation curve with a large enough effect; inconclusive = small, poorly fitted or top-dose-only effect; inactive = no such curve, though single readings can be large or run the other way; also: potency is read from the fitted curve at half-maximal effect; series mostly up to about 76 µM; % of control where 0% means no effect; nearly all actives have a fitted effect of over 35% in size
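Stably transfected U87-MG glioma cells carrying a GRP78-based luciferase sensor; 16 h compound incubation. Luminescence end-point read 10 min after Bright-Glo addition at room temperature.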
hERG WT inh: KCNH2 (human, wildtype) channel inhibition; Q12809; U2OS, BacMam KCNH2, thallium flux FluxOr; hits give low values; activity change, % at 1.84 µM; actives 0.37% (n = 340,000); AID 720551;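 active = maximum activity change below -70%; inconclusive = maximum activity change between -70% and -50%; inactive = maximum activity change above -50%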; also: % is scaled to controls: 0 for no effect and ±100 for the full control effect
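U2OS cells transduced with wild-type KCNH2 virus are loaded with FluxOr dye for 45 min, and thallium flux is measured in kinetic reads before and after stimulation buffer. Rate constants are normalized to DMSO controls.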
gsp antagonist: gsp mutant antagonism. gsp-mutant cells, cAMP HTRF, 30 min. actives 0.4% (n = 340,000). Potency, µM (titrated, usually from 76.9 µM), inactives show at the top dose activity change, negative = inhibition, most hits filed as inhibitors; calls by dose curve; cell line not stated here;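 also: intracellular cAMP measured with PDE inhibitor Ro 20-1724 present during compound exposure; potency is read from the fitted curve at half-maximal effect; % is scaled to controls: 0 for no effect and ±100 for the full control effect; nearly all actives have a fitted effect of over 65% in size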
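Measurement of cellular cAMP by homogeneous time-resolved fluorescence following a 30 min compound exposure at 37C. The PDE inhibitor […] was present throughout; the assay buffer was DPBS with 0.05% BSA and 0.005% Tween 20.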
KCNH2 3.1 inh: inhibitors of human KCNH2 3.1 potassium channel isoform. AID 720553. activity change, % (tested at about 1.8 µM). U2OS KCNH2 3.1, thallium flux FluxOr; hits give low values. actives 0.95% (n = 340,000);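 active = maximum activity change below -70%; inconclusive = maximum activity change from -70% to -50%; inactive = maximum activity change above -50%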;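 also: thallium influx rate constant from kinetic fluorescence after stimulation buffer; % is scaled to controls: 0 for no effect and ±100 for the full control effect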
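Virally transduced U2OS (3.1 isoform, 4 h infection in dark at RT) → overnight 37 C → FluxOr + Red40 in HBSS/HEPES, 45 min → stimulation buffer, 2 min kinetic read → rate constant vs DMSO controls.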
gsp agonist: gsp mutant agonism | gsp mutant cells, cAMP HTRF, 30 min | Potency, µM (series often up to 76.9 µM), for the others: at the highest dose activation (cAMP increase), actives largely listed as activators | actives 0.13% (n = 340,000) | AID 624287; active = well fitted activation curve with a large enough effect; inconclusive = small, poorly fitted or top-dose-only effect, or another doubt; inactive = no such curve, though single readings can be large or run the other way; cell line not stated here;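 also: phosphodiesterase inhibitor Ro 20-1724 added with compounds to block cAMP breakdown; potency is read from the fitted curve at half-maximal effect; nearly all actives have a fitted effect of over 60% in size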
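Cells stably selected in G418 were plated at 2000/well, grown 16-24 hr, then given compounds in DMSO with the PDE inhibitor […] (300 uM solution added) for 30 min at 37C; cAMP was read by HTRF.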
pAkt inh: blocks phosphorylation of Akt | Neuro2A IGF-stimulated pAkt S473 HTRF, 20 min; hits give low values | activity change, % for hits at 50 µM | actives 0.32% (n = 360,000); in the data active = activity change below about -80%; inconclusive = mostly about -51% to -80%; also: % is scaled to controls: 0 for no effect and ±100 for the full control effect
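Neuro2A cells (4,500/well, DMEM with 0.5% FBS) were treated with compound at a single 50 µM final concentration, stimulated with 6 nM IGF for 20 min at 37 °C, and lysed. Phospho-Akt Ser473 was read by HTRF as 665/615 ratio ×10^4.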
* marks the source's active call; other numbers are inactive results; i = inactive; ? = inconclusive; / = not tested or not shown; [ ] = remark or other dose. Hits are enriched below; roughly 1.6% of the tested compounds scored in any of these assays.

SMILES | Glioma ERSR ind | hERG WT inh | gsp antagonist | KCNH2 3.1 inh | gsp agonist | pAkt inh
Fc1cccc2sc(Nc3nnc(-c4ccccc4)o3)nc12 | 1.1% | -149.4* | ? | -12.9 | 4.9%[15.4 µM] | i
N/C(Cc1ccc([N+](=O)[O-])cc1)=N\OC(=O)C(c1ccccc1)c1ccccc1 | 8.1% | 2.6 | -3.7% | -81.6* | -28.9% | i
COc1ccc(CNC(=O)Cn2cnc3c(=O)n(C)c(=O)n(C)c32)cc1 | -7.7% | 2.5 | 6.0% | 5.9 | 17.8µM* | i
COc1cccc(C(=O)NCC2Cc3cccc(-c4nc(C)cnc4C)c3O2)c1OC (stereo not given) | 8.8% | / | / | / | / | /
CS(=O)(=O)N1CCN(C(=O)COc2ccccc2)CC1 | -4.3% | 3.4 | / | -12.7 | 5.1%[15.4 µM] | i
Cc1ccc2c(c1)nnn2C1CCN(S(=O)(=O)c2ccc3ccccc3c2)CC1 | -4.1% | 11.7 | -11.2% | 2.1 | -29.4% | i
CCOC(=O)C1CCN(C(=O)Cn2ncc3c4ccccc4n(Cc4ccc(F)cc4)c3c2=O)CC1 | 39.8µM* | / | / | / | / | /
N#CC(C#N)=C1C=C2C=C(N3CCCCC3)CCC2CC1 (stereo not given) | -3.9% | ? | 39.8µM* | -88.6* | 37.1% | i
N=C1/C(=C/c2cccs2)C(=O)N=C2SN=C(SCc3ccccc3)N12 | 4.5% | 1.3 | 31.6µM* | 1.0 | 16.5% | i
CCNc1ncc2nc(C)c(=O)n(CCC#N)c2n1 | -1.1% | / | / | / | / | /
C=CCn1c(SCC(=O)NCC(=O)OCC)nnc1-c1cccc(OC)c1 | 2.7% | 2.3 | 0.4% | -1.3 | -23.6% | i
Cc1ccc(Cl)cc1N1CCN(C(=O)C2CCN(Cc3nc(-c4cccc(Cl)c4)oc3C)CC2)CC1 | -2.3% | / | / | / | / | /
CC[C@@H](C)[C@H](NC(=O)OCc1ccccc1)c1nnc([C@@H](NC(=O)OCc2ccccc2)[C@@H](C)CC)o1 | -1.7% | 4.5 | 8.1% | -85.8* | / | i
Nc1sc2c(c1C(=O)NC1CCS(=O)(=O)C1)CCC2 (stereo not given) | -3.7% | 6.8 | -6.9% | 2.9 | 3.2% | -129.9%*
Cc1cc(NC(=O)CSc2nc(-c3cccnc3)ccc2C#N)no1 | 0.7% | -12.2 | 11.0% | -9.1 | 7.8% | i
Cc1nc2cc(NC(=O)[C@@H]3C[C@@H](Sc4ccccn4)CN3Cc3ccccc3F)ccc2s1 | -2.7% | / | / | / | / | /
CCOc1cccc(C2/C(=C(\O)c3ccc4c(c3)OCCO4)C(=O)C(=O)N2Cc2ccncc2)c1 (stereo not given) | -0.3% | -4.6 | 19.3% | -2.0 | ? | i
Cc1ccc(C(=O)NC(=S)N2CC(C)OC(C)C2)cc1[N+](=O)[O-] (stereo not given) | -0.5% | 1.5 | 4.6% | -91.0* | 1.1% | i
CCC1S/C(=C(\C#N)C(=O)NCc2ccco2)N(c2ccc(Br)cc2)C1=O (stereo not given) | 1.7% | 0.1 | -2.3%[15.4 µM] | 12.0 | -40.9% | -107.5%*
COc1cc(OC)c(C(=O)/C=C/c2ccc(OCc3ccccc3)c(OC)c2)c(OC)c1 | 0.5% | 19.4 | 1.8% | -11.9 | 2.8%[15.4 µM] | i
CCOc1ccccc1N1CCN(C(=O)c2cc(-c3cc(OC)ccc3OC)nc3ccccc23)CC1 | -5.2% | -3.0 | 14.1µM* | ? | 23.4% | i
Cc1nc(C)c(-c2ccc(SCc3ccc(Cl)cc3)nn2)s1 | 0.8% | 1.8 | -13.1% | 3.2 | 7.3% | i
O=C(NCc1ccc(F)cc1)C1CCC(CNS(=O)(=O)c2cccs2)CC1 (stereo not given) | -1.6% | 11.4 | -4.9% | 1.2 | 12.5%[15.4 µM] | i
COc1ccccc1NC(=O)c1ccccc1N(Cc1ccccc1)S(C)(=O)=O | -2.8% | -214.7* | -4.3% | 14.2 | -3.6% | i
COCCN1CCN(C(=O)c2cnn(-c3nccc(-c4ccccc4OC)n3)c2-c2ccco2)CC1 | -1.1% | / | / | / | / | /
SMILES | Glioma ERSR ind | hERG WT inh | gsp antagonist | KCNH2 3.1 inh | gsp agonist | pAkt inh
Cc1ccc(C)c(S(=O)(=O)N2CCCN(C)CC2)c1 | -1.9% | -3.2 | 5.3% | -90.1* | -0.6% | i
CC(NC(=O)c1ccccc1NC(=O)c1ccco1)C(=O)O (stereo not given) | -1.2% | -11.4 | 8.3% | 8.1 | 0.0% | i
Cc1cnc(SCc2ccccn2)nc1C1CCCN(C(=O)c2ccc(-c3ccccc3F)cc2)C1 (stereo not given) | 0.3% | / | / | / | / | /
O=C(Nc1cccc2ccccc12)/C(=C/c1cccc([N+](=O)[O-])c1)NC(=O)c1cccs1 | -2.1% | -14.6 | 2.6% | -89.2* | 5.5%[15.4 µM] | i
Cc1ccc(C(=O)Nc2cccc(-c3nc(CNC(=O)c4ccc5ccccc5n4)c(C)o3)c2)s1 | -0.7% | / | / | / | / | /
CNC(=O)c1ccc(CN(C)CC(=O)Nc2ccccc2C(=O)NC2CC2)cc1 | -2.3% | 6.4 | 8.0% | -72.5* | -13.7% | i
COc1cccc(-c2nc3ccccc3c(=O)o2)c1 | ? | -5.2 | ? | 14.2 | -5.6% | i
C=CCC[C@H](Cc1ccc(F)cc1)C(=O)OC[C@@H](NC(=O)[C@@H](CC=C)CC(=O)N[C@@H](CO)Cc1ccccc1)C(C)(C)C | -3.1% | -100.0* | -7.8% | -17.4 | 13.0% | i
CN1C2CCC1CC(N(CCc1ccccc1)C(=O)c1ccc(Cl)cc1)C2 (stereo not given) | 1.6% | -39.7 | 9.5% | ? | ? | i
CCOC(=O)C1CCN(C(=O)c2ccc3c(=O)n4nc(Nc5ccccc5)sc4nc3c2)CC1 | -4.0% | -2.8 | / | -79.5* | 42.4% | i
COCCn1c(SCC(=O)NCc2ccc3c(c2)OCO3)nnc1C(C)C | -5.6% | 8.7 | 9.1% | -4.0 | -1.5%[15.4 µM] | i
O=C(CCCCCBr)N1CCC(CC2CC(c3ccc(Cl)cc3)=NO2)(C(=O)NCC2CCCCC2)CC1 (stereo not given) | -1.1% | -95.4* | -16.5% | ? | / | i
COc1ccc(O)c(CN2CCC3(CCC(CNC(=O)C4CCCO4)O3)CC2)c1 (stereo not given) | -5.9% | / | / | / | / | /
Cc1c(CCC(=O)NCCCCCC(=O)O)c(=O)oc2c(C)c3oc4c(c3cc12)CCCC4 | -8.2% | -5.0 | -16.0% | ? | ? | i
CCCSc1cc(N2CCN(C)CC2)nc(-c2ccc(OC)cc2)n1 | -8.1% | -26.1 | 4.6% | -70.6* | -3.5% | -88.6%*
CC1(C)CC(C(=O)N2CCOc3ccc(CN4CCN(Cc5ccccn5)CC4)cc3C2)CCO1 (stereo not given) | -2.7% | / | / | / | / | /
COc1ccc2c(c1)CCc1c-2n[nH]c1C(=O)O | -5.2% | -3.6 | 0.9% | 1.9 | -23.3% | -110.6%*
Cc1cc2c(=O)oc(-c3ccc(F)cc3)nc2s1 | -1.7% | -5.7 | -11.8% | 5.4 | -1.8%[15.4 µM] | i
O=C(CCN1C(=O)/C(=C\c2ccccc2)SC1=S)NNC(=O)c1ccncc1 | -3.2% | 14.6 | -16.1% | -1.1 | -7.9% | i
CCOCCCN(C)C1CCN(C(=O)c2oc3ccccc3c2NC(=O)c2ccc([N+](=O)[O-])cc2)CC1 | -4.7% | -121.8* | 1.4% | -81.9* | ? | i
